Test results as given in the supplement of paper PMC6555819.

Assays:
Experiment in all cases: PBM binding z-score (relative to random genomic background probes); higher = stronger binding; sequences stand for … in GC…GCGATTGACAGCGTAGAATGAAGG
[1] = test system: FXR:RXRa (NR concentration 270 nM, RXRa partner concentration 90 nM)
Outline: (§1)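 Binding buffer was PBS pH 7.4 with 2% milk, 0.02% Triton X-100, 1 mM DTT, 0.2 mg/mL BSA and 0.4 mg/ml salmon testes DNA. In it, ligand-free nuclear receptor dimers were incubated 1 h on custom Agilent 4×180K protein-binding microarrays carrying double-stranded probes. Antibodies against each partner (one per run) detected binding, and z-scores were calculated against random background probes after regression normalization of scanned fluorescence.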

[2] = test system: LXRa:RXRa (NR concentration 270 nM, RXRa partner concentration 90 nM)
Outline: as §1

[3] = test system: LXRa homodimer (NR concentration 270 nM)
Outline: as §1

[4] = test system: LXRb:RXRa (NR concentration 270 nM, RXRa partner concentration 90 nM)
Outline: as §1

[5] = test system: LXRb homodimer (NR concentration 270 nM)
Outline: as §1

[6] = test system: PPARa:RXRa (NR concentration 270 nM, RXRa partner concentration 90 nM)
Outline: as §1

[7] = test system: PPARg:RXRa (NR concentration 180 nM, RXRa partner concentration 90 nM)
Outline: as §1

[8] = test system: PPARg:RXRa 270nM:90nM, anti-RXR (NR concentration 270 nM, RXRa partner concentration 90 nM)
Outline: as §1

[9] = test system: PPARg:RXRa 30nM:10nM, anti-RXR (NR concentration 30 nM, RXRa partner concentration 10 nM)
Outline: as §1

[10] = test system: PPARg:RXRa 90nM:30nM, anti-RXR (NR concentration 90 nM, RXRa partner concentration 30 nM)
Outline: as §1

[11] = test system: PPARg:RXRa DBDmut IVT, anti-RXR (DBD mutation: RXRa K156A/R161A, NR concentration 270 nM, RXRa partner concentration 90 nM)
Outline: as §1

[12] = test system: PPARg:RXRa IVT, anti-PPARg (NR concentration 270 nM, RXRa partner concentration 90 nM)
Outline: as §1

[13] = test system: PPARg DBDmut:RXRa IVT, anti-PPARg (DBD mutation: PPARg1 K132A/R137A, NR concentration 270 nM, RXRa partner concentration 90 nM)
Outline: as §1

[14] = test system: PPARg DBDmut IVT, anti-PPARg (DBD mutation: PPARg1 K132A/R137A, NR concentration 270 nM)
Outline: as §1

[15] = test system: PPARg homodimer (NR concentration 180 nM)
Outline: as §1

[16] = test system: PXR:RXRa (NR concentration 270 nM, RXRa partner concentration 90 nM)
Outline: as §1

[17] = test system: PXR homodimer (NR concentration 270 nM)
Outline: as §1

[18] = test system: RARa:RXR (NR concentration 270 nM, RXRa partner concentration 90 nM)
Outline: as §1

[19] = test system: RARa homodimer (NR concentration 270 nM)
Outline: as §1

[20] = test system: RARb:RXRa (NR concentration 270 nM, RXRa partner concentration 90 nM)
Outline: as §1

Sequence	PBM binding z-score [1]	PBM binding z-score [2]	PBM binding z-score [3]	PBM binding z-score [4]	PBM binding z-score [5]	PBM binding z-score [6]	PBM binding z-score [7]	PBM binding z-score [8]	PBM binding z-score [9]	PBM binding z-score [10]	PBM binding z-score [11]	PBM binding z-score [12]	PBM binding z-score [13]	PBM binding z-score [14]	PBM binding z-score [15]	PBM binding z-score [16]	PBM binding z-score [17]	PBM binding z-score [18]	PBM binding z-score [19]	PBM binding z-score [20]
GGAACGATGGCAAGTTGATAGCAGAGTTTGATGG	-0.624	-0.756	-0.63	-0.971	-1.01	-0.654	0.339	-0.873	-0.448	-0.709	0.0538	-0.751	-1.07	-0.527	-1.16	-0.323	-0.221	-0.504	-0.494	-0.496
CGTCCAAGGTCAGCAGGTCAGCGAAAGCGACGTG	6.11	4.35	0.407	3.19	-0.541	4.9	4.79	4.99	1.45	3.69	3.38	3.9	-0.473	-0.272	3.39	4.07	0.421	5.3	1.49	5.43
ACTTACGTGTCAACGAGGTTATAGCACGCGTATA	0.812	1.03	0.113	1.02	0.0422	1.84	0.927	0.653	0.374	0.627	0.785	1.07	0.246	0.671	0.479	1.26	0.652	1.65	0.0685	1.2
TCTTGTAGATCAATAGATGTTAAGAAAGTGCGCT	0.0811	0.309	0.0852	0.0203	-0.00365	-0.0219	0.251	1.64	3.17	2.42	1.57	0.386	0.918	1.19	-0.501	0.533	0.037	0.616	0.125	-0.26
TCTTGTAGATCAACAGGAGGTGAAGAAAGATCGA	0.155	0.134	-0.343	0.298	-0.585	0.798	-0.0204	1.4	2.7	2.04	1.56	1.14	-0.0745	1.41	-0.39	0.179	-0.438	0.154	-0.0996	0.194
ATCGAAAGGTCGAAGGTGAGTAAACCCACCCGAA	4.69	3.83	0.284	3.05	0.315	4.88	4.96	5.19	1.91	4.14	0.0227	2.17	0.972	0.487	1.89	3.11	0.0457	4.5	0.979	3.88
GCGACTGAGGCAAAGCAGGTTACCATAAGGTTGG	-0.391	-0.493	-0.444	-0.567	-1.32	-0.0233	0.328	-0.42	-0.736	-0.693	0.099	-0.228	-1.27	-1.26	-0.646	-0.22	-0.398	0.0827	-0.323	-0.412
ATCTCTAGGCAACCAAGTTCAGTGAATGCCGAAC	0.291	0.227	0.263	0.113	0.281	0.303	0.114	0.0403	-0.317	0.0136	0.769	0.547	0.416	0.473	-0.0686	1.68	1.43	0.461	-0.516	0.951
TCTGCTAGGTCAGTTGGTCAGCTAACGAGCTGCC	0.844	0.445	-0.44	0.299	0.673	1.29	0.575	1.83	1.27	1.66	2.77	3.08	-0.303	0.752	0.0124	0.0781	-0.754	0.864	-0.941	3.35
ACAGACAGGTGATGAGGGTAACTCAGGCTATCAT	0.367	-0.0236	0.0191	0.0104	-0.517	0.465	0.8	-0.0214	0.142	-0.218	-0.0163	0.685	-0.934	0.0306	0.543	0.296	-0.131	0.591	-0.698	0.496
ACTTGCGGGTCAACGAGGTTATAGCACGCGTATA	6.24	4.45	0.548	4.2	0.327	5.46	5.47	5.43	2.04	4.42	5.15	4.85	1.36	0.482	2.04	4.86	3.57	5.03	1.02	3.83
GCTATTAGTTGAAAGGACAACCGAATGATTCTCG	-0.0393	-0.0503	-0.151	-0.41	-0.0299	0.0455	0.857	1.45	0.556	0.958	0.447	-0.166	0.553	0.18	0.735	-0.372	0.0666	-0.189	1.02	1.32
ATCTCTAGTTAAGACTCAGTTCAGTGAAGAACGC	0.381	0.546	0.699	0.459	0.922	-0.0115	-0.0269	0.419	0.293	0.347	0.356	0.194	1.65	1.35	1.07	1.23	2.02	0.831	1.93	0.235
CAAACTAGGTCAAAGGTTAAAGTCGAGCCAACCA	7.41	5.99	2.37	5.56	1.22	7.61	13.6	11.3	13	13.7	8.92	9.36	6.93	5.38	5.15	5.99	0.433	8.12	2.07	5.01
GCTTGTAGATCAAGGTTAACAAAGACTAAGCTAA	0.151	1.17	-0.222	0.96	-0.488	1.91	2.04	3.12	0.936	2.61	1.56	1.61	-0.0951	0.163	0.0842	0.565	0.265	1.07	-0.205	1.04
TCTTGTAGATCAACAGGAGGTTAAGTAAGATCGA	0.451	1.3	0.363	1.17	-0.23	1.52	-0.0593	1.22	2.44	1.51	1.56	0.854	0.235	0.997	-0.29	0.916	-0.272	1.46	0.0899	0.659
TAGCCTAGGTCATGGGCCAGGATACCACGCGAAC	4.32	3.44	0.422	2.16	-0.43	4.16	3.93	3.93	1.12	2.85	1.37	3.45	0.121	0.0645	0.888	1.54	-0.528	2.52	-0.123	3.8
CCTACTGGGTCATCAGGTCATTGATATCAACGTT	4.46	3.76	2.34	3.19	-0.201	4.86	7.61	6.52	4.45	5.99	6.76	7.36	1.4	0.93	3.28	3.76	0.934	4.74	1.85	3.9
AATACAGGGTCAATAGGCCAGAGTAGGTACGAAT	6.54	5.03	0.816	3.72	0.669	5.72	6.47	5.46	2.53	4.61	2.44	4.21	1.55	0.759	2.2	2.69	0.585	3.85	0.911	4.17
CCCACTGGGGCAAGGTTACCATAACGCACAGCCA	0.184	0.769	-0.0723	0.417	-0.882	2.46	4.81	4.76	1.92	4.56	4.18	5.58	2.71	0.0183	1.07	0.144	-0.536	1.05	0.0116	1.75
CTGGAAAGGTCGGTTGAGGTGAGTATACGGATAA	2.81	1.32	0.136	1.12	-0.219	2.57	0.576	0.975	-0.182	0.424	-0.117	0.957	-0.556	0.0614	0.799	3.21	-0.0647	2.05	0.351	2.89
TCATCTAGGTAAATGCTAGGTGAAAGTCCGATCT	0.554	0.411	0.0508	0.263	-0.0728	1.17	0.51	2.29	3.44	2.92	3.81	3.11	1.09	0.995	0.213	0.375	-0.263	0.578	-0.0135	0.219
CAAACTTGGTCACAGAGGTCAAAGTCCGTGCGTA	5.4	5.01	5.81	5.15	1.63	5.31	4.74	5.07	2.04	4.21	2.87	4.58	0.599	0.268	3.66	6.07	3.89	6.64	1.42	4.34
GATCGGAGGACAAGGTCAGAGCTTTGTCCGTAGA	1.55	1.42	-0.502	0.993	-1.3	2.42	1.07	2	-0.141	1.17	-0.00086	0.881	-0.747	-1.99	0.29	1.76	-0.362	2.03	-0.62	3.47
CCTAGTTGGTCAGGAGGTCACCCACCGGATATGA	3.56	3.31	1.59	3.13	0.503	4.04	2.76	3.87	1.01	2.98	0.575	3.28	-0.921	-0.185	3.43	4.07	1.23	4.11	1.53	3.61
CAGCTTAGGTCAGGGCCAGTATAGGAGGAACGTT	2.21	1.3	-0.0157	0.814	-0.56	2.17	0.606	0.732	-0.0225	0.447	1.28	0.782	-0.279	-1.2	1.34	0.726	0.0136	1.68	0.556	3.79
ATATGTAGGTTAACGGGTCATTCAGTTTGCGCAT	2.83	3.03	1.03	3.05	0.599	5.14	7.84	6.45	4.4	6.25	8.01	7.92	2.68	1.82	2.04	3.26	3.42	3.42	1.02	2.54
AGTCAAAGTTCAGGACTAGGTAACGTAAAGCACG	3.95	3.56	1.18	1.7	0.0894	3.41	4.81	5.05	2.27	4.21	0.593	3.09	0.657	0.484	1.73	2.41	1.04	2.4	1.11	4.13
